Data: the supplement of paper PMC10849652
Targets with a hit are over-represented here; the source holds about 7,900 in all. About 0.6% of all pairs of compound and target were hits.

These targets were tested with C#Cc1cccc(Nc2ncnc3cc(OCCOC)c(OCCOC)cc23)c1 [erlotinib] (assay: log2 fold change, soluble protein after heating vs DMSO (PISA); higher = thermal stabilisation; K562 cells, 10 uM, 30 min; active = over 0.2 and 3.5 SD of the protein, either way, in both replicates (recomputed)).
In short: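 Values are thermal stability changes relative to control samples and are taken from duplicates. They are stated as log2 fold changes. Before quantification by TMTpro 16plex LC-MS/MS with equalised channel sums, K562 cells at 2×10^6 cells/mL were treated with 10 μM compound for 30 min, heated in aliquots for 3 min across 48°C-58°C, pooled, extracted in PBS with 0.5% NP-40 at 4°C, and centrifuged at 21,000xg for 90 min to give the soluble supernatant.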

Chain of UniProt Q8WVY7 (Q8WVY7 whole entry, looked up): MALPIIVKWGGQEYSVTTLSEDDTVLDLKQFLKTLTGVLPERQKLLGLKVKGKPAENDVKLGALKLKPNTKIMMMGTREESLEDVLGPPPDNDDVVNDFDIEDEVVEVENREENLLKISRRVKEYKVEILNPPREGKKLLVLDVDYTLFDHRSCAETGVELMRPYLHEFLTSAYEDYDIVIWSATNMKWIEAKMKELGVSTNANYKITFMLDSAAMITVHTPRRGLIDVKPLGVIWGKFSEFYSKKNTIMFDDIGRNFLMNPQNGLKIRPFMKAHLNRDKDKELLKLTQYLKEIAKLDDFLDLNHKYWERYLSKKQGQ
Chain of UniProt O43592 (O43592 whole entry, looked up): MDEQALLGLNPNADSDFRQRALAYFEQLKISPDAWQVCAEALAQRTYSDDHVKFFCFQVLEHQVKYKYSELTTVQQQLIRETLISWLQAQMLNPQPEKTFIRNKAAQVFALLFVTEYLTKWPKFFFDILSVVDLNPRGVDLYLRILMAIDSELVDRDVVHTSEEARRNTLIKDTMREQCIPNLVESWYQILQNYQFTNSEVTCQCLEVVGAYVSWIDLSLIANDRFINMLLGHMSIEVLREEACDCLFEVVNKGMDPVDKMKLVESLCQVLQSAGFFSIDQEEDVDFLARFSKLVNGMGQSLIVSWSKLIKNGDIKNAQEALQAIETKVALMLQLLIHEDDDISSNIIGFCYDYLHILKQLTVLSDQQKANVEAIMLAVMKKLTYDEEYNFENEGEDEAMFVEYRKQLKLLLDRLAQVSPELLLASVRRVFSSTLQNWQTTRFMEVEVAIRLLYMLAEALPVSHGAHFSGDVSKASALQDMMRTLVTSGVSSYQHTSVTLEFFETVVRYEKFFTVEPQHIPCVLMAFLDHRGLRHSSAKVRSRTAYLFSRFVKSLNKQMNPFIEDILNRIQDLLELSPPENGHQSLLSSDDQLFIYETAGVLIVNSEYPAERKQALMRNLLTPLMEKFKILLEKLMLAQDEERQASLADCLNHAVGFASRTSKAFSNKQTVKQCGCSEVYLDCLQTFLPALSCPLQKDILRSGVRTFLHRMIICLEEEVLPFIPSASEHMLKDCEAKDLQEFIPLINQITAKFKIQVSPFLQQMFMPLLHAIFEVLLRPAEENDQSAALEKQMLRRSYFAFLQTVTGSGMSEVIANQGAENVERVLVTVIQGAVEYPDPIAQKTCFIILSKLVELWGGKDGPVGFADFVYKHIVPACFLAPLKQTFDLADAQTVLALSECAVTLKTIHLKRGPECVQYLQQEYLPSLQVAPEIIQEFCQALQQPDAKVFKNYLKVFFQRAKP
Chain of WASHC2C, A0A096LPC5 (A0A096LPC5 whole entry, looked up): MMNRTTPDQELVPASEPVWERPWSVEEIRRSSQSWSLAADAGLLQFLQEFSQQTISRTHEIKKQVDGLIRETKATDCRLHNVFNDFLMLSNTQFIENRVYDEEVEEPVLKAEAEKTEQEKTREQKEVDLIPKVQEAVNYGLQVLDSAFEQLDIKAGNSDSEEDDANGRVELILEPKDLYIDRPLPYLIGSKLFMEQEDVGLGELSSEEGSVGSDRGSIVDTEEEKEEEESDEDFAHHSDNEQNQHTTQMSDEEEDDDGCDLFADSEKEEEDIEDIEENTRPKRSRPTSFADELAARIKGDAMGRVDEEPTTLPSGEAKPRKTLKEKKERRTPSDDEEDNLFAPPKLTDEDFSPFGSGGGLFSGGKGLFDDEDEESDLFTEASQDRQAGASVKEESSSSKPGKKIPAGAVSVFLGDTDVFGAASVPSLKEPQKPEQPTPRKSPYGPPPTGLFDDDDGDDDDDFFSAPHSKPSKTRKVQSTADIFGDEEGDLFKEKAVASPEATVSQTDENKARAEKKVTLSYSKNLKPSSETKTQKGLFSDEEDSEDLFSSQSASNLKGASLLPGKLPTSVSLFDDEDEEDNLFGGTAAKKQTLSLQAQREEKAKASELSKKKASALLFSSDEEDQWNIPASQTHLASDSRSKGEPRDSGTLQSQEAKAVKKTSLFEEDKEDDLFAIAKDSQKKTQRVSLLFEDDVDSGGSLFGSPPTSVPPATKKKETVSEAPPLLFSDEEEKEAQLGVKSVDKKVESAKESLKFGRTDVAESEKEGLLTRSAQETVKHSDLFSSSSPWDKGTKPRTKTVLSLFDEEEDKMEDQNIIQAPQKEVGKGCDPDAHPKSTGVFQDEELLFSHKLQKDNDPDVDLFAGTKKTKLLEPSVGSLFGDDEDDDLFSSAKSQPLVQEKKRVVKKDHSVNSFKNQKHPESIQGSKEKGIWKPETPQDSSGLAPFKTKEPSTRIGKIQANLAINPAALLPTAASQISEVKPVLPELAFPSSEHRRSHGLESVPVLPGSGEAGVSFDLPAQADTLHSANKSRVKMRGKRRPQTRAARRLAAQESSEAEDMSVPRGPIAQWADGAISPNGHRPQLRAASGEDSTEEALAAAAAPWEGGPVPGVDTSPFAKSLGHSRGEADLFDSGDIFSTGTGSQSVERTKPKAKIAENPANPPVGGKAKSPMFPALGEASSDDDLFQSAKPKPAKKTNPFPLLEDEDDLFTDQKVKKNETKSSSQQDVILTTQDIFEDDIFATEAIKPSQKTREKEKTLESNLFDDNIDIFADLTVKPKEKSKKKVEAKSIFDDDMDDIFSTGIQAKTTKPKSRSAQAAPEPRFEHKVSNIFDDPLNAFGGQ
Chain of UniProt Q86XT9 (Q86XT9 whole entry, looked up): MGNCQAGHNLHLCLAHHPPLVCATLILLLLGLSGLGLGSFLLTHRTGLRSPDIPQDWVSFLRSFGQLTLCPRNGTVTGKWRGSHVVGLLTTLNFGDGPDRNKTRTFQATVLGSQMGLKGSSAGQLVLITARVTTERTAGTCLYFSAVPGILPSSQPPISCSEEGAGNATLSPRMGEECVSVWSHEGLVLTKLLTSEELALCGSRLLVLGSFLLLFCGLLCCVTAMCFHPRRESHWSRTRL
Chain of UniProt Q9Y4E6 (Q9Y4E6 whole entry, looked up): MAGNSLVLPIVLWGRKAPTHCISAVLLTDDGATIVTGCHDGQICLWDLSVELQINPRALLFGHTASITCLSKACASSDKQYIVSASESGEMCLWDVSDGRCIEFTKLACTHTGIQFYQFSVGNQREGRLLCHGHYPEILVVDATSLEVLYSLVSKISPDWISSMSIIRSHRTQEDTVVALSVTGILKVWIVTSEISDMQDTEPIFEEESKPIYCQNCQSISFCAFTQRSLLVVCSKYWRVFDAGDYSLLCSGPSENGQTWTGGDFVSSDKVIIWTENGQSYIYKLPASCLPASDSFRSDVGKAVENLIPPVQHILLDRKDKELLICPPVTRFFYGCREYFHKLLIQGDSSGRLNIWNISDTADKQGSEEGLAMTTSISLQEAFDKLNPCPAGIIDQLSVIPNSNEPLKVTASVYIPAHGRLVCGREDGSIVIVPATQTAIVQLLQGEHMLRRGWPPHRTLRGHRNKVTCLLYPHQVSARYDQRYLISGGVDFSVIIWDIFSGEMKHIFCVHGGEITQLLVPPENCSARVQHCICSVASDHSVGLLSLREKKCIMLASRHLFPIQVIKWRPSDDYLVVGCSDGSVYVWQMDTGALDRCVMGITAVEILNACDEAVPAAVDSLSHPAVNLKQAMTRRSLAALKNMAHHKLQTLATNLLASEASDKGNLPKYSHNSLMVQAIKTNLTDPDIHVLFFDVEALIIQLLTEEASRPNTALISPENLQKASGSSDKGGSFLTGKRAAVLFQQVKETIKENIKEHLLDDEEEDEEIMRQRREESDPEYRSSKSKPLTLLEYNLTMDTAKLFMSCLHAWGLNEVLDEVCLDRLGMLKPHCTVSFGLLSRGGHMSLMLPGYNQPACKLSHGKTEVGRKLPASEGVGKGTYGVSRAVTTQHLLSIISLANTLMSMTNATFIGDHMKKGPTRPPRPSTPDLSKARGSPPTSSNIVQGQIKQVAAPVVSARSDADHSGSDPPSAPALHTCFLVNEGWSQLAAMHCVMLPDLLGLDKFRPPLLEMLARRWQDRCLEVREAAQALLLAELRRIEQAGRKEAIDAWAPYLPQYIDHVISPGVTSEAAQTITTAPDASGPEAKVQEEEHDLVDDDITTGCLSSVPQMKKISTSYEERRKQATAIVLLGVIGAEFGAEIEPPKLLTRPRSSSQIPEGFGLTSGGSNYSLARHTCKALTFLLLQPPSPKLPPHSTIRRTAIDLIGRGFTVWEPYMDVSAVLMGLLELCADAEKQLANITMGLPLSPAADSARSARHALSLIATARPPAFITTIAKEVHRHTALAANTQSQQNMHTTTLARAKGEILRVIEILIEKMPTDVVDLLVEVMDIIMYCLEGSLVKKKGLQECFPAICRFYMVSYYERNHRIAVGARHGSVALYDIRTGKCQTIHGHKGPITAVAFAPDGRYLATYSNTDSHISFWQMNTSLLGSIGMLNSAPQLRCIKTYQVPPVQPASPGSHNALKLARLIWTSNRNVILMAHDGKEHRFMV
Chain of UniProt Q8N2K1 (Q8N2K1 whole entry, looked up): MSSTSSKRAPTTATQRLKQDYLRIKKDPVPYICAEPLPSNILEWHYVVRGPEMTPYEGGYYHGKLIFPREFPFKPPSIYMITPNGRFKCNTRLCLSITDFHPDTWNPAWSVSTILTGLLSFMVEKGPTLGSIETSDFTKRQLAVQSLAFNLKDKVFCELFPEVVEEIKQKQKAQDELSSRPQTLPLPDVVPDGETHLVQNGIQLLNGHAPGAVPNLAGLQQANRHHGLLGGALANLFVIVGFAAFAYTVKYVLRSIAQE
Chain of UniProt Q9NUM4 (Q9NUM4 whole entry, looked up): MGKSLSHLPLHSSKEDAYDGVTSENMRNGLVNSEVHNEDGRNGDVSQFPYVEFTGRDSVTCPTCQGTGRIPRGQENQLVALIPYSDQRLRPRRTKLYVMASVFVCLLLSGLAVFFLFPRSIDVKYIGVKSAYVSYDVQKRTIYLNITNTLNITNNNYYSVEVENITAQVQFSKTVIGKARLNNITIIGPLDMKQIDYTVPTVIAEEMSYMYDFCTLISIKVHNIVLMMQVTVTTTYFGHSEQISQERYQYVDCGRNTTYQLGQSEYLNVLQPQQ

log2 fold change, inactive:
TMEM219 (UniProt Q86XT9) -0.029
TRAPPC13 isoform 5 (UniProt A5PLN9) 0.133
TUBA4A (UniProt P68366) 0.016
TMEM104 (UniProt Q8NE00) 0.08
XPOT (UniProt O43592) -0.035
XIAP (UniProt P98170) 0.166
XRCC1 (UniProt P18887) 0.036
USP7 (UniProt Q93009) 0.089
WASHC2C, A0A096LPC5 0.095
TMEM9B (UniProt Q9NQ34) 0.062
TP53BP1 isoform 2 (UniProt Q12888) -0.011
UFD1 isoform 1 (UniProt Q92890) 0.001
USP14 (UniProt P54578) -0.027
WDR62 isoform 4 (UniProt O43379) 0.046
TMEM106B (UniProt Q9NUM4) 0.007
WDR7 (UniProt Q9Y4E6) 0.06
USO1 isoform 2 (UniProt O60763) -0.008
UBLCP1 (UniProt Q8WVY7) 0.03
TMEM161A (UniProt Q9NX61) 0.017
TMEM164 (UniProt Q5U3C3) -0.103
UBE2J2 isoform 3 (UniProt Q8N2K1) -0.096
XPO1 (UniProt O14980) 0.019
